Test results reported in PMC5700166.

What was measured:
Experiment in all cases: protein-binding microarray (PBM); PBM: ~300 nM protein, 6 mM HEPES pH 7.8, 80 mM KCl, 0.5 mM EDTA, 0.5 mM EGTA, 6% glycerol, 35 ng/ul poly-dIdC, 1% milk, 1 h, room temperature; Ap Aiptasia and Nv Nematostella (sea anemones) / Co Capsaspora / Aq Amphimedon (sponge) / Dm Drosophila / Hu human; RHD is the Rel homology domain; high values mean tight binding
Settings in all cases: dsDNA, one strand shown
[1] = biological target: T1, GST-Ap-NF-kB RHD (Exaiptasia pallida (Aiptasia), UniProt A0A913YAJ5 2-422)
T1 sequence: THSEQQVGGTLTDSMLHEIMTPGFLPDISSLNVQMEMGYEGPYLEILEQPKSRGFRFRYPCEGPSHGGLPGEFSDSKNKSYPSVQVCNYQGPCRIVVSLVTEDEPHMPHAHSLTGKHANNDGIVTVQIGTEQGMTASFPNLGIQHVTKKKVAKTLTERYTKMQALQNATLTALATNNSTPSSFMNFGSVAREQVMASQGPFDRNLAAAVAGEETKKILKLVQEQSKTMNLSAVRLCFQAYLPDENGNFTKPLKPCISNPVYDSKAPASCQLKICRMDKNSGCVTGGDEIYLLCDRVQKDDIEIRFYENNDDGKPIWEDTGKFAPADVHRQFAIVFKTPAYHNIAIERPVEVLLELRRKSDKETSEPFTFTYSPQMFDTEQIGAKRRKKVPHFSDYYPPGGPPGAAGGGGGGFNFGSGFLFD

[2] = biological target: T2, GST-Nv-NF-kB (Cys allele) (Nematostella vectensis, UniProt E5G601 2-411)
T2 sequence: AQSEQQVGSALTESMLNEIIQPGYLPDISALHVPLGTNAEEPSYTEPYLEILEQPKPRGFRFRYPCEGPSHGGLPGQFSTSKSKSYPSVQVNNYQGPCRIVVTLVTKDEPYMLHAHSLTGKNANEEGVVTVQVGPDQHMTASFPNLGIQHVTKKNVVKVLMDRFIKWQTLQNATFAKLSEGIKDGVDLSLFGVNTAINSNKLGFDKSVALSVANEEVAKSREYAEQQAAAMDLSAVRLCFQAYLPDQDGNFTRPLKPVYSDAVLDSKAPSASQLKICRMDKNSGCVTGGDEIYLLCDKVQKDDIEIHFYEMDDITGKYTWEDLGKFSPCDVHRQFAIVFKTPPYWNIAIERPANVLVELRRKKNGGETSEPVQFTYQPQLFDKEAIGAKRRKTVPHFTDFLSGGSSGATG

[3] = biological target: T3, GST-Co-NF-kB (Capsaspora owczarzaki, UniProt F1ARL5 200-546)
T3 sequence: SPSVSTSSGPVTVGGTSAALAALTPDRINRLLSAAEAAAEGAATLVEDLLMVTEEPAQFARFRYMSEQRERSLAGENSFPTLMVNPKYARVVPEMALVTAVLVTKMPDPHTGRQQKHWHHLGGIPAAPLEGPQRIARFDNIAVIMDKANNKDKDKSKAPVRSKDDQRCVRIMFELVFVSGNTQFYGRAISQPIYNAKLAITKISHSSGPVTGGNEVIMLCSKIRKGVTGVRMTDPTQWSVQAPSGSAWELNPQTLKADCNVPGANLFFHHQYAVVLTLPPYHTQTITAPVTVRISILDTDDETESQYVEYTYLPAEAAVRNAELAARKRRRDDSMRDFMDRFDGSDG

[4] = biological target: T4, GST-Dm-Relish (Drosophila melanogaster, UniProt Q94527 99-473)
T4 sequence: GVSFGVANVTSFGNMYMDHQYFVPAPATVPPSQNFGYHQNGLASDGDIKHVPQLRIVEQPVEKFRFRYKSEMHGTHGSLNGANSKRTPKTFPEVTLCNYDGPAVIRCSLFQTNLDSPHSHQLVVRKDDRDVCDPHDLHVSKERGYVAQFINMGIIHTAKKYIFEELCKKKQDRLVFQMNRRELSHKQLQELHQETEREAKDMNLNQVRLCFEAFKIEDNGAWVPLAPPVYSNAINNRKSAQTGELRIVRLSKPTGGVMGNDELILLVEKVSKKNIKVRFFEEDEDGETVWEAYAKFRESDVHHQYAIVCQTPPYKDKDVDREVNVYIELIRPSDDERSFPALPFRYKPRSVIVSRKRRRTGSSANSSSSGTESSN

[5] = biological target: T5, GST-Aq-NF-kB (Amphimedon queenslandica, UniProt A9Y5G7 2-389)
T5 sequence: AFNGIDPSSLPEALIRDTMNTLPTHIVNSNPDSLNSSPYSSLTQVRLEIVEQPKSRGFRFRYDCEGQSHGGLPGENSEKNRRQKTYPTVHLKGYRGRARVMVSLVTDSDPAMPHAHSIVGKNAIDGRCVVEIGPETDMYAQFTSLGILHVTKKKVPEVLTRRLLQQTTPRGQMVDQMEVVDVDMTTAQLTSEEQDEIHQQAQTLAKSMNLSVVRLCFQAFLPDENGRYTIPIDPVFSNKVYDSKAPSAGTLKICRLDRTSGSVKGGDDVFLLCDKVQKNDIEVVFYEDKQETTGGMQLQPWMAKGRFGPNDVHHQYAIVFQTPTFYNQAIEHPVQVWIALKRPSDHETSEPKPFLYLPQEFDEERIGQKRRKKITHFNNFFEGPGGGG

| Sequence | binding signal [1] | binding signal [2] | binding signal [3] | binding signal [4] | binding signal [5] |
| --- | --- | --- | --- | --- | --- |
| CCGATTAACATCATCAGGGGGGATGATGTTAATCGGGTCTTGATTCGCTTGACGCTGCTG | 4.58 z-score | 4.51 z-score | 6.21 z-score | 4.27 z-score | 5.18 z-score |
| CCGATTAACATCATACCCCCCCATGATGTTAATCGGGTCTTGATTCGCTTGACGCTGCTG | 4.97 z-score | 2.65 z-score | 5.26 z-score | 3.98 z-score | 3.92 z-score |
| CCGATTAACATCAGGGGATGACCTGATGTTAATCGGGTCTTGATTCGCTTGACGCTGCTG | 3.72 z-score | 4.14 z-score | 1.93 z-score | 6.67 z-score | 6.55 z-score |
| CCGATTAACATCACATACTCCCCTGATGTTAATCGGGTCTTGATTCGCTTGACGCTGCTG | 4.4 z-score | 3.45 z-score | 3.69 z-score | 1.57 z-score | 3.42 z-score |
| CCGATTAACATCAGGCGATTCCCTGATGTTAATCGGGTCTTGATTCGCTTGACGCTGCTG | 1.93 z-score | 2.99 z-score | 1.44 z-score | 2.34 z-score | 3.88 z-score |
| CCGATTAACATCAGGGGAGGAAATGATGTTAATCGGGTCTTGATTCGCTTGACGCTGCTG | 3.45 z-score | 4.2 z-score | 7.38 z-score | 1.91 z-score | 3.51 z-score |
| CCGATTAACATCAGGACTTCCCATGATGTTAATCGGGTCTTGATTCGCTTGACGCTGCTG | 3.08 z-score | 2.46 z-score | 1.82 z-score | 7.81 z-score | 4.72 z-score |
| CCGATTAACATCACGTTATTCCCTGATGTTAATCGGGTCTTGATTCGCTTGACGCTGCTG | 2.79 z-score | 2.96 z-score | 2.74 z-score | 4.77 z-score | 2.9 z-score |
| CCGATTAACATCAGGGGTTTTGATGATGTTAATCGGGTCTTGATTCGCTTGACGCTGCTG | 3.81 z-score | 3.46 z-score | 1.34 z-score | 5.6 z-score | 3.25 z-score |
| CCGATTAACATCAGGATCTCCCCTGATGTTAATCGGGTCTTGATTCGCTTGACGCTGCTG | 7.91 z-score | 5.49 z-score | 4.26 z-score | 5.64 z-score | 6.38 z-score |
| CCGATTAACATCAGATCTTCCCCTGATGTTAATCGGGTCTTGATTCGCTTGACGCTGCTG | 4.63 z-score | 6.25 z-score | 7.3 z-score | 4.83 z-score | 6.29 z-score |
| CCGATTAACATCAGGAGTCCCCATGATGTTAATCGGGTCTTGATTCGCTTGACGCTGCTG | 6.21 z-score | 4.39 z-score | 2.23 z-score | 7.3 z-score | 4.27 z-score |
| CCGATTAACATCAAAAGAATCCCTGATGTTAATCGGGTCTTGATTCGCTTGACGCTGCTG | 3.44 z-score | 3.59 z-score | 1.15 z-score | 5.35 z-score | 4.69 z-score |
| CCGATTAACATCAGGGGGGGTACTGATGTTAATCGGGTCTTGATTCGCTTGACGCTGCTG | 5.04 z-score | 3.45 z-score | 4.54 z-score | 5.04 z-score | 4.67 z-score |
| CCGATTAACATCAGAAGATTCCCTGATGTTAATCGGGTCTTGATTCGCTTGACGCTGCTG | 3.38 z-score | 4.85 z-score | 3.43 z-score | 3.48 z-score | 5.19 z-score |
| CCGATTAACATCAGGGAGTTACCTGATGTTAATCGGGTCTTGATTCGCTTGACGCTGCTG | 4.03 z-score | 5.22 z-score | 2.38 z-score | 7.17 z-score | 7.22 z-score |
| CCGATTAACATCAGGGATAACCCTGATGTTAATCGGGTCTTGATTCGCTTGACGCTGCTG | 3.63 z-score | 3.77 z-score | 1.82 z-score | 4.42 z-score | 6.12 z-score |
| CCGATTAACATCAAAGTGTCCCCTGATGTTAATCGGGTCTTGATTCGCTTGACGCTGCTG | 5.38 z-score | 4.57 z-score | 5.15 z-score | 1.98 z-score | 4.15 z-score |
| CCGATTAACATCAGAATGCCCCCTGATGTTAATCGGGTCTTGATTCGCTTGACGCTGCTG | 4.74 z-score | 5.02 z-score | 2.56 z-score | 3.56 z-score | 5.26 z-score |
| CCGATTAACATCAGGGGGTAAAATGATGTTAATCGGGTCTTGATTCGCTTGACGCTGCTG | 4.43 z-score | 4.2 z-score | 8.57 z-score | 3.24 z-score | 4.16 z-score |
| CCGATTAACATCAGAACTTCCCATGATGTTAATCGGGTCTTGATTCGCTTGACGCTGCTG | 2.63 z-score | 2.58 z-score | 1.5 z-score | 3.3 z-score | 2.91 z-score |
| CCGATTAACATCAGGGGATGGGATGATGTTAATCGGGTCTTGATTCGCTTGACGCTGCTG | 3.51 z-score | 3.51 z-score | 2.16 z-score | 1.4 z-score | 2.91 z-score |
| CCGATTAACATCAGGGAAGTCCATGATGTTAATCGGGTCTTGATTCGCTTGACGCTGCTG | 2.24 z-score | 2.51 z-score | 1.08 z-score | 7.44 z-score | 4.62 z-score |
| CCGATTAACATCACCAATTTCCCTGATGTTAATCGGGTCTTGATTCGCTTGACGCTGCTG | 3.3 z-score | 4.17 z-score | 3.83 z-score | 1.84 z-score | 3.17 z-score |
| CCGATTAACATCAGGGGGGTACATGATGTTAATCGGGTCTTGATTCGCTTGACGCTGCTG | 5.31 z-score | 2.52 z-score | 5.22 z-score | 4.13 z-score | 3.31 z-score |
| CCGATTAACATCACTTTTTCCCATGATGTTAATCGGGTCTTGATTCGCTTGACGCTGCTG | 2.03 z-score | 3.6 z-score | 4.08 z-score | 1.51 z-score | 1.99 z-score |
| CCGATTAACATCAGGGGGATGTATGATGTTAATCGGGTCTTGATTCGCTTGACGCTGCTG | 4.97 z-score | 4.88 z-score | 4.13 z-score | 4.17 z-score | 4.11 z-score |
